Hits are enriched below; roughly 6.9% of the tested compounds scored in any of these assays.
Mdm2 MdmX PPI: inhibitors of human Mdm2-MdmX association, primary screen, cell-based, luminescence, split luciferase, SaOS-2, uHTS; inhibition, % at 8 µM; Protein Mdm4 (Homo sapiens) + E3 ubiquitin-protein ligase Mdm2 (Homo sapiens), …; AID 485346, 2010; SaOS-2 split-luciferase Mdm2/MdmX complementation; hit rate 3% among 330,000;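 active means inhibition of at least 50% at 8 µM in the primary screen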
SKKanGAS inh: S. pyogenes SKKanGAS growth inhibitors in kanamycin, primary screen, streptokinase expression inhibitor project, SKKanGAS strain, BacTiter-Glo luminescence; 6 h; inhibition, % at 7.5 µM; hit rate 1.3% among 300,000; AID 1662, 2009;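 active means mean replicate score, as percent of positive control median, at least 50; inconclusive means mean below 50 but one replicate at or above 50; inactive means mean and every replicate below 50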;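 further: strain carries kanamycin resistance gene driven by streptokinase promoter and grows in 40 µg/ml kanamycin; loss of luminescence reflects streptokinase promoter inhibition or plain growth inhibition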
CSC inhib: cancer stem cell viability inhibitors, primary screen, luminescence; cancer stem cell-like cells viability; inhibition, % at 7.5 µM; hit rate 1.1% among 300,000; in the data active means inhibition above about 75%; inconclusive means no clear call, values can overlap the other calls; tested in HMLE shEcad cells
Beta apoptosis: inhibitors of cytokine-induced beta cell apoptosis, primary screen, luminescence; protection from apoptosis, % (no concentration beside the values); hit rate 0.8% among 300,000; INS-1E cytokine-induced death, ATP luminescence, 48 h; percent of positive-control rescue, neutral wells zero;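 active means Every replicate reaches about 75%, or at least half do and their mean reaches it too, limit read from the data; inconclusive means At least half of replicates reach the limit but their mean does not; inactive means Under half of replicates reach the limit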;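 further: higher means more ATP so stronger rescue from cytokine killing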
NR3A LBD binder: binders of NR3A ligand-binding domain, primary screen, biophysical, differential scanning fluorimetry, uHTS; NR3A LBD differential scanning fluorimetry, Tm shift; 0% = protein alone, 100% = glycine-bound protein; Tm shift relative to glycine control, % at 25 µM; hit rate 2.5% among 340,000; AID 1259313, 2017;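 active means melting temperature shift of at least 10% of the positive control shift, at one fixed dose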
MPTP block: mitochondrial permeability transition pore inhibitors, primary screen, biochemical, isolated mouse mitochondria, absorbance. Ca2+ swelling absorbance, 30 min. inhibition, % at 10 µM. hit rate 1.4% among 360,000;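 active means inhibition of 50% or more, scaled per plate between neutral and stimulator controls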
Mdm2 MdmX conf: Mdm2-MdmX complex disruptors, retested hits, confirmation, luminescence, single concentration; hit rate 55% among 10,000; shares compounds with Mdm2 MdmX PPI; inhibition, % at 8 µM; Mdm2-MdmX binding, luminescent assay; in the data active means inhibition above about 40%
Full FLuc ctr: full-length luciferase signal inhibition, confirmation, counter-screen for Mdm2/MdmX interaction inhibitor project, cell-based, single concentration, SaOS-2; hit rate 77% among 6,200; inhibition, % at 8 µM; AID 504607, 2011; shares compounds with Mdm2 MdmX PPI; SaOS-2 full-length luciferase counterscreen, luminescence;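 active means mean inhibition at 8 µM reaching about 37%, which flags the compound as non-specific, limit read from the data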;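 further: p53-null SaOS-2 cells with luciferase driven by a doxycycline-inducible promoter; compound on cells about two nights before reading with doxycycline added after day one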
A number is an active result; i = inactive; ? = inconclusive; nt = no result shown.

SMILES	Mdm2 MdmX PPI	SKKanGAS inh	CSC inhib	Beta apoptosis	NR3A LBD binder	MPTP block	Mdm2 MdmX conf	Full FLuc ctr
CCN1CCN(CCC(=O)Nc2cc(OC)cc(OC)c2)CC1	i	i	i	i	i	i	nt	nt
CCc1ccc2nc(N(CCCN(C)C)C(=O)c3ccc(S(=O)(=O)N4CCc5ccccc5C4)cc3)sc2c1	98.5	i	i	i	i	i	i	nt
CC(=O)C[C@H](O)CC(=O)[C@H]1OC(=O)CC/C=C\Cc2ccccc21	i	nt	i	i	i	i	nt	nt
Oc1ccc(Br)cc1CNc1cccc2cccnc12	60.3	54.8	i	99.6	i	i	64.2	i
CCN1CCN(Cc2ccc(NC(=O)c3ccc(C)c(NC(=O)C4=NN(c5ccccc5)C(=O)C4)c3)cc2C(F)(F)F)CC1	i	i	i	i	i	i	nt	nt
CCOC(=O)CNC(=O)CSc1nnc(NC(=O)c2ccc(C)cc2)s1	54	i	i	i	i	i	41	68
CC[C@@]12C(=O)N(c3ccc(OC)cc3)C(=O)N1[C@H](c1ccc(Cl)cc1)[C@@H]1C(=O)N(C3CCCCC3)C(=O)[C@@H]12	i	i	i	i	i	i	48	49
COC(=O)Nc1nc(-c2ccccc2)c(C(=O)c2ccccc2)s1	61.3	i	i	i	i	i	54.1	95.2
CC(C)n1cnc2c(NCc3ccccc3)cc(N[C@H](C)CO)cc21	74	nt	124	114	i	i	79	52
CCOc1ccc(OCC)c(NC(=O)C2CCN(S(=O)(=O)c3ccc4c(c3)CC(C)N4C(C)=O)CC2)c1 (stereo not given)	i	i	i	i	i	i	nt	nt
CC(=O)NCCNc1nc2c(-c3ccccc3)nnn2c2ccccc12	i	i	i	i	i	i	nt	nt
COc1ccc2c(c1)-c1c(sn(-c3ccccc3)c1=S)C(C)(C)N2	i	i	i	i	i	i	nt	nt
COc1ccc(OC)c(/C=C/C(=O)N2C(=O)c3cccc(N)c3C2=O)c1	63.3	i	i	i	11.0	i	48.1	i
CC(=O)Nc1cccc(C(=O)/C=C/c2ccc(/C=C/C(=O)c3cccc(NC(C)=O)c3)cc2)c1	97.6	i	77.1	i	nt	nt	i	nt
Cc1ccc(-c2sc(-c3ccccc3)nc2CC(=O)Nc2ccccc2F)cc1	52.3	i	i	141.1	i	i	i	nt
Cc1cccc2sc(NNC(=O)c3ccc(S(=O)(=O)N4CCc5ccccc5C4)cc3)nc12	83	59	103	92	i	i	82	76
COCCn1c(=N)c(C(=O)NCCc2ccc(OC)cc2)cc2c(=O)n3cccc(C)c3nc21	i	i	i	i	i	i	nt	nt
COc1ccc(C(=O)O/N=C(\N)c2ccc(Br)cc2)cc1	96	i	i	i	20	i	i	158
CCOC(=O)c1c2c(n(C)c1COC)C(=O)C(=O)c1ccc(Br)cc1-2	99.3	88.1	121.3	105.3	nt	nt	98.3	i
Cc1ccc(-n2cc(CN3CCC(CO)(Cc4ccccc4)CC3)cn2)cc1	i	i	i	i	nt	nt	nt	nt
COc1ccccc1/C=C1\SC(=S)N(CCC(=O)NCCc2ccc(O)cc2)C1=O	60	i	i	nt	i	i	i	69
Cc1ccnc(NC(=O)CSc2nnc3c(n2)[nH]c2ccccc23)c1	55	i	i	i	nt	nt	56	99
CCOC(=O)C1(Cc2cccc(F)c2)CCN(C(=O)Cn2cnnn2)CC1	i	i	i	i	i	i	nt	nt
Nc1nc(Cl)nc2c1ncn2C1CC(O)C(CO)O1 (stereo not given)	80.7	i	i	i	i	i	77.1	i
COC(=O)c1c(-c2ccc3ccccc3c2)csc1NC(=O)Cc1ccc(OC)c(OC)c1	55	i	i	i	i	i	54	57
SMILES	Mdm2 MdmX PPI	SKKanGAS inh	CSC inhib	Beta apoptosis	NR3A LBD binder	MPTP block	Mdm2 MdmX conf	Full FLuc ctr
Cc1sc(NC(=O)c2ccccc2)c(C(c2ccc(Cl)cc2)N2CCN(CCO)CC2)c1C (stereo not given)	54	i	i	i	i	i	i	84
CCn1c(=O)c2c(nc(SCC(=O)NC3CCCC3)n2C)n(C)c1=O	i	i	i	i	i	i	nt	nt
CC(C)c1ccc(O)c(C(=O)c2cnn(-c3ccccc3)c2)c1	i	i	i	i	i	i	nt	nt
O=C(NC(=O)c1cccc(F)c1)OC[C@@H]1CCCN2CCCC[C@H]12	i	i	i	i	i	i	nt	nt
c1csc(C2=Nn3c(nnc3-c3ccncc3)SC2)c1	75	i	nt	i	i	i	80	51
CCOC(=O)c1cnc(-n2nc(C)cc2C)nc1Nc1ccc(N(C)C)cc1	71	97	i	109	i	i	48	61
O=C(CCN1C(=O)/C(=C/c2ccccc2F)SC1=S)NCCc1ccc(O)cc1	71	i	i	nt	i	i	53	i
COc1ccc(N2C(=O)CSC2c2ccccc2F)c(OC)c1 (stereo not given)	i	i	i	i	i	i	nt	nt
Cc1cccc(-n2c(O)c(C=Nc3ccc4c(c3)OCO4)c3ccccc3c2=O)n1	i	i	i	i	i	i	nt	nt
COc1ccc(C(C(=O)NC2CCCCC2)N(C(=O)CCl)c2ccc(Cl)cc2)cc1 (stereo not given)	100	i	i	i	i	i	99	49
Nc1nc(Cl)nc2c1ncn2C1OC(CO)C(O)C1O (stereo not given)	nt	nt	nt	nt	nt	i	nt	nt
CCn1ncc(/C=N/N=C2\CCC3C4CCc5cc(O)ccc5C4CCC23C)c1C (stereo not given)	50.7	i	i	nt	i	i	i	nt
Cc1ccc(Cl)c(NC(=O)CSc2n[nH]c(=O)n2C2CC2)c1Cl	i	nt	i	i	i	i	nt	nt
Oc1cc(-c2cccnc2)cc2cccnc12	76.3	nt	i	i	i	i	49.6	i
Cc1cc2c(cc1C)CSC(c1c(O)ccc3ccccc13)SC2	75	94	112	i	27	i	i	57
Cc1ccc(-c2cnc(C3CC3)o2)cc1S(=O)(=O)Nc1ccccc1	60.6	i	nt	nt	i	i	66.0	i
OCC[C@@H]1C[C@H](O)[C@@H](O)[C@]2(CCc3ccccc3O2)O1	i	i	i	i	i	i	nt	nt
CCN(CC)S(=O)(=O)c1ccc(N/N=C/c2cc(OC)ccc2O)nc1	80	i	104	108	24	i	83	i
CC(=O)Nc1ccc(S(=O)(=O)Nc2nc3ccccc3nc2N2CCOCC2)cc1	i	nt	i	i	i	i	nt	nt
COc1ccc(Nc2oc(COc3ccc(Cl)cc3)nc2C#N)cc1	61	i	i	i	i	i	44	77

Screens: PubChem BioAssay, several laboratories
